Results on 35 sequences are retold here after the supplement of paper PMC12645437, “Orthogonal IMiD-Degron Pairs Induce Selective Protein Degradation in Cells” (ACS Chemical Biology, 2025).

Whole data set: some 8,300 sequences, median “log2 fold change of degron read counts, EGFP-low vs EGFP+ sorted cells (limma voom), compound-induced degradation” near -1.1, cut for the highest 2% near 3.2. The full list was thinned out, with the highest values kept by preference.

The assay deals with T1, CRBN, Q96SW2.
T1 chain: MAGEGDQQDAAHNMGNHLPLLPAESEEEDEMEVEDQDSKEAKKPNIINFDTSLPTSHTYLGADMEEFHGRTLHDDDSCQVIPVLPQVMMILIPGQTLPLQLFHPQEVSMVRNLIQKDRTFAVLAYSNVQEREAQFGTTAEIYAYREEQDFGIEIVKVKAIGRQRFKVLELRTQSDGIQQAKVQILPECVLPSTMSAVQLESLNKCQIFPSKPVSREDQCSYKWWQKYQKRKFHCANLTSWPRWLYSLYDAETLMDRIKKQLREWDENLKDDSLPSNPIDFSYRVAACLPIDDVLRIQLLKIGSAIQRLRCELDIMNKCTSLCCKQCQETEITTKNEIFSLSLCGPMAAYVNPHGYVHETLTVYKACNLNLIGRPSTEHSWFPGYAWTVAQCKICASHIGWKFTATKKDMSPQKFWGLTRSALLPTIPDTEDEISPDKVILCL
In words: log2 fold change of degron read counts, EGFP-low vs EGFP+ sorted cells (limma voom), compound-induced degradation; higher = more compound-induced degradation of the degron-EGFP fusion; degrons are variants of IKZF1/3 zinc finger 2; compound dose not given here. Particulars: Jurkat, 18 h.

[1] abbreviates: compound: compound 19 (5-tert-butyl-thalidomide).
[2] abbreviates: compound: compound 22 (5-morpholino-thalidomide).
The mark [3] stands for this setting: compound: compound 33 (diphenyl IMiD analogue).
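Also: pooled lentiviral library of zinc finger degron-EGFP fusions in mCherry-positive Jurkat cells, FACS-sorted after compound exposure, with degron abundance counted by next-generation sequencing.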

As for FKCDVCGADFTQKGNLLRHIKL [46F_47K_49D_50V_52G_53A_54D_55F_67L_, Q9UKT9], the “log2 fold change of degron read counts” value reads like this: under setting [1], -2.97; under setting [2], -3.35; under setting [3], -3.54; (compound: thalidomide) -2.81.

FFCEICGRYFTQKGNLLRHIKL [46F_47F_49E_50I_52G_53R_54Y_55F_67L_, Q9UKT9]: the “log2 fold change of degron read counts” value is, setting by setting: under setting [1], 0.941; under setting [2], 0.578; under setting [3], -0.864; (compound: thalidomide) -0.888.

In the case of FKCNQCGRGFTQKGNLLRHIKL [46F_47K_49N_50Q_52G_53R_54G_55F_67L_, Q9UKT9], the “log2 fold change of degron read counts” value is -2.31 under setting [1], -2.82 under setting [2], -2.99 under setting [3] and -2.64 (compound: thalidomide).

On to FSCDQCGAAFTQKGNLLRHIKL [46F_47S_49D_50Q_52G_53A_54A_55F_67L_, Q9UKT9], for which the “log2 fold change of degron read counts” value is, setting by setting: under setting [1], -0.624; under setting [2], -1.35; under setting [3], 0.123; (compound: thalidomide) -2.08.

Regarding FSCDICGAQFTQKGNLLRHIKL [46F_47S_49D_50I_52G_53A_54Q_55F_67L_, Q9UKT9], the “log2 fold change of degron read counts” value by setting is: under setting [1], 1.74; under setting [2], 1.52; under setting [3], 0.198; (compound: thalidomide) 0.0774.

With LTCPICGFNCTQKGNLLRHIKL [46L_47T_49P_50I_52G_53F_54N_55C_67L_, Q9UKT9], the “log2 fold change of degron read counts” value is, setting by setting: under setting [1], -0.006; under setting [2], 2.04; under setting [3], 2.24; (compound: thalidomide) 2.86.

For the sequence FSCEICGHYFTQKGNLLRHIKL [46F_47S_49E_50I_52G_53H_54Y_55F_67L_, Q9UKT9], the “log2 fold change of degron read counts” value by setting is: under setting [1], -2.13; under setting [2], -2.82; under setting [3], -2.44; (compound: thalidomide) -2.99.

On to FLCEICGHLFTQKGNLLRHIKL [46F_47L_49E_50I_52G_53H_54L_55F_67L_, Q9UKT9], for which the “log2 fold change of degron read counts” value was -3.49 under setting [1], -2.55 under setting [2], -2.84 under setting [3] and -2.4 (compound: thalidomide).

In the case of FMCEICGRDFTQKGNLLRHIKL [46F_47M_49E_50I_52G_53R_54D_55F_67L_, Q9UKT9], the “log2 fold change of degron read counts” value reads like this: under setting [1], -4.1; under setting [2], -3.78; under setting [3], -2.1; (compound: thalidomide) -2.87.

As for FRCPVCGANFTQKGNLLRHIKL [46F_47R_49P_50V_52G_53A_54N_55F_67L_, Q9UKT9], the “log2 fold change of degron read counts” value by setting is: under setting [1], -0.729; under setting [2], -0.0361; under setting [3], 1.6; (compound: thalidomide) 1.18.

FWCDVCGANFTQKGNLLRHIKL [46F_47W_49D_50V_52G_53A_54N_55F_67L_, Q9UKT9]: the “log2 fold change of degron read counts” value runs as follows: under setting [1], 1.91; under setting [2], 3.89; under setting [3], 0.9; (compound: thalidomide) -0.759.

Turning to FECNVCGANFTQKGNLLRHIKL [46F_47E_49N_50V_52G_53A_54N_55F_67L_, Q9UKT9], the “log2 fold change of degron read counts” value under setting [1] was -2.58, the “log2 fold change of degron read counts” value under setting [2] was -1.81, the “log2 fold change of degron read counts” value under setting [3] stood at 0.845 and the “log2 fold change of degron read counts” value (compound: thalidomide) is 0.642.

For FVCDVCGANFTQKGNLLRHIKL [46F_47V_49D_50V_52G_53A_54N_55F_67L_, Q9UKT9], the “log2 fold change of degron read counts” value runs as follows: under setting [1], -1.78; under setting [2], 0.744; under setting [3], 0.282; (compound: thalidomide) 0.237.

In the case of FYCNVCGANFTQKGNLLRHIKL [46F_47Y_49N_50V_52G_53A_54N_55F_67L_, Q9UKT9], the “log2 fold change of degron read counts” value was 0.97 under setting [1], 2.35 under setting [2], 0.921 under setting [3] and -0.663 (compound: thalidomide).

Regarding FFCPVCGANFTQKGNLLRHIKL [46F_47F_49P_50V_52G_53A_54N_55F_67L_, Q9UKT9], the “log2 fold change of degron read counts” value is, setting by setting: under setting [1], 2.53; under setting [2], 3.51; under setting [3], 1.89; (compound: thalidomide) 1.22.

As for FICPVCGANFTQKGNLLRHIKL [46F_47I_49P_50V_52G_53A_54N_55F_67L_, Q9UKT9], the “log2 fold change of degron read counts” value is, setting by setting: under setting [1], -1.07; under setting [2], 2.83; under setting [3], 1.95; (compound: thalidomide) 2.35.

Turning to FWCNVCGANFTQKGNLLRHIKL [46F_47W_49N_50V_52G_53A_54N_55F_67L_, Q9UKT9], the “log2 fold change of degron read counts” value was 1.2 under setting [1], 3.53 under setting [2], 1.36 under setting [3] and -0.0957 (compound: thalidomide).

For the sequence FECDVCGANFTQKGNLLRHIKL [46F_47E_49D_50V_52G_53A_54N_55F_67L_, Q9UKT9], the “log2 fold change of degron read counts” value reads like this: under setting [1], -1.89; under setting [2], -2.52; under setting [3], 0.03; (compound: thalidomide) -0.264.

For the sequence FSCEICGHWFTQKGNLLRHIKL [46F_47S_49E_50I_52G_53H_54W_55F_67L_, Q9UKT9], the “log2 fold change of degron read counts” value is, setting by setting: under setting [1], -2.92; under setting [2], -3.14; under setting [3], -2.71; (compound: thalidomide) -2.77.

Take FRCNICGAMFTQKGNLLRHIKL [46F_47R_49N_50I_52G_53A_54M_55F_67L_, Q9UKT9]: the “log2 fold change of degron read counts” value reads like this: under setting [1], -1.41; under setting [2], -1.24; under setting [3], -0.539; (compound: thalidomide) -0.171.

In the case of FKCPICGHGFTQKGNLLRHIKL [46F_47K_49P_50I_52G_53H_54G_55F_67L_, Q9UKT9], the “log2 fold change of degron read counts” value was -2.34 under setting [1], -2.29 under setting [2], -2.14 under setting [3] and -1.69 (compound: thalidomide).

As for FYCPVCGAKFTQKGNLLRHIKL [46F_47Y_49P_50V_52G_53A_54K_55F_67L_, Q9UKT9], the “log2 fold change of degron read counts” value runs as follows: under setting [1], 2.58; under setting [2], 2.82; under setting [3], 1.14; (compound: thalidomide) 0.354.

For the sequence FSCEVCGAHFTQKGNLLRHIKL [46F_47S_49E_50V_52G_53A_54H_55F_67L_, Q9UKT9], the “log2 fold change of degron read counts” value by setting is: under setting [1], 2.19; under setting [2], 0.401; under setting [3], 0.505; (compound: thalidomide) 0.0402.

As to FHCEICGAMFTQKGNLLRHIKL [46F_47H_49E_50I_52G_53A_54M_55F_67L_, Q9UKT9], the “log2 fold change of degron read counts” value is, setting by setting: under setting [1], 2.38; under setting [2], 1.87; under setting [3], 1.06; (compound: thalidomide) -0.251.

Turning to FQCEICGAMFTQKGNLLRHIKL [46F_47Q_49E_50I_52G_53A_54M_55F_67L_, Q9UKT9], the “log2 fold change of degron read counts” value was -0.0508 under setting [1], 2.24 under setting [2], 2.45 under setting [3] and 3.57 (compound: thalidomide).

With FLCEICGAMFTQKGNLLRHIKL [46F_47L_49E_50I_52G_53A_54M_55F_67L_, Q9UKT9], the “log2 fold change of degron read counts” value under setting [1] is -0.288, the “log2 fold change of degron read counts” value under setting [2] was -1.63, the “log2 fold change of degron read counts” value under setting [3] came out at 0.563 and the “log2 fold change of degron read counts” value (compound: thalidomide) came out at 0.887.

With FECEICGAMFTQKGNLLRHIKL [46F_47E_49E_50I_52G_53A_54M_55F_67L_, Q9UKT9], the “log2 fold change of degron read counts” value is -0.963 under setting [1], -1.94 under setting [2], 0.392 under setting [3] and 1.16 (compound: thalidomide).

For the sequence FACEICGAMFTQKGNLLRHIKL [46F_47A_49E_50I_52G_53A_54M_55F_67L_, Q9UKT9], the “log2 fold change of degron read counts” value is 3.3 under setting [1], 1.74 under setting [2], 0.378 under setting [3] and -0.0211 (compound: thalidomide).

As to FFCEICGAMFTQKGNLLRHIKL [46F_47F_49E_50I_52G_53A_54M_55F_67L_, Q9UKT9], the “log2 fold change of degron read counts” value under setting [1] was determined as 3.34, the “log2 fold change of degron read counts” value under setting [2] worked out at 3.12, the “log2 fold change of degron read counts” value under setting [3] turned out to be 1.91 and the “log2 fold change of degron read counts” value (compound: thalidomide) was 0.537.

FGCEICGAMFTQKGNLLRHIKL [46F_47G_49E_50I_52G_53A_54M_55F_67L_, Q9UKT9]: the “log2 fold change of degron read counts” value is, setting by setting: under setting [1], 3; under setting [2], 2.34; under setting [3], 1.39; (compound: thalidomide) 0.523.

With FWCEICGAMFTQKGNLLRHIKL [46F_47W_49E_50I_52G_53A_54M_55F_67L_, Q9UKT9], the “log2 fold change of degron read counts” value reads like this: under setting [1], 3.33; under setting [2], 3.63; under setting [3], 2.34; (compound: thalidomide) 0.517.

For the sequence FCCEICGAMFTQKGNLLRHIKL [46F_47C_49E_50I_52G_53A_54M_55F_67L_, Q9UKT9], the “log2 fold change of degron read counts” value under setting [1] worked out at 2.28, the “log2 fold change of degron read counts” value under setting [2] was found to be 1.35, the “log2 fold change of degron read counts” value under setting [3] came to 2.11 and the “log2 fold change of degron read counts” value (compound: thalidomide) was 1.39.

As for FNCEICGAMFTQKGNLLRHIKL [46F_47N_49E_50I_52G_53A_54M_55F_67L_, Q9UKT9], the “log2 fold change of degron read counts” value reads like this: under setting [1], 1.65; under setting [2], -0.456; under setting [3], -0.467; (compound: thalidomide) -0.552.

Take FMCEICGAMFTQKGNLLRHIKL [46F_47M_49E_50I_52G_53A_54M_55F_67L_, Q9UKT9]: the “log2 fold change of degron read counts” value was -0.964 under setting [1], -0.957 under setting [2], 1.9 under setting [3] and 0.514 (compound: thalidomide).

As to FDCEICGAMFTQKGNLLRHIKL [46F_47D_49E_50I_52G_53A_54M_55F_67L_, Q9UKT9], the “log2 fold change of degron read counts” value is, setting by setting: under setting [1], 0.132; under setting [2], -1.04; under setting [3], -0.408; (compound: thalidomide) 0.217.
